Laboratory results published in PubChem BioAssay AID463173 (ICCB-Longwood Screening Facility, Harvard Medical School, 2010).
Out of some 52,000 compounds screened, about 4,300 (8.3%) were called active. What follows is part of a selection rich in actives, with near analogues and random picks from the rest. Unmarked numbers belong to inactive results. Rule as the data show it: active = survival mostly below about 52% (no sharp cut-off); inactive = mostly above about 56%.

These molecules were tested on DeltatarO mutant (assay: growth inhibition of S. aureus wild type versus tarO mutant, primary screen, teichoic acid synthesis inhibitors, RN4220, OD600 (AID 463173)). Settings: OD600, 18 h, hits give low values, screened at 18.75 µg/mL (by protocol).

Compared with `O=C(NC1CSCC1=O)c1ccccc1` (stereo unspecified), `Cc1oc(-c2ccccc2)nc1C(=O)O` is higher in survival: 69% for the first, 72% for the second.

Compared with `O=C1CC(c2ccccc2)Sc2nc(-c3ccc(F)cc3)nn21` (stereo unspecified), `O=C1CN=C(Nc2ccccc2Cl)N1Cc1ccccc1` is higher in survival: 81% for the first, 110% for the second.

First: O=c1[nH]cnc2nc3c4ccccc4c4ccccc4c3nc12
Second: CC1CCN(C(=O)CSc2nc3c([nH]c4ccccc43)c(=O)n2-c2ccccc2)CC1
The survival of the first is lower: 74% for the first, 75% for the second.

Compared with `O=C(Nc1cccc(F)c1)c1ccc2c(c1)N(Cc1ccccc1)C(=O)c1ccccc1S2(=O)=O`, `CC(NC(=O)c1ccc2c(c1)N(Cc1cccc(F)c1)C(=O)c1ccccc1S2)c1ccccc1` (stereo unspecified) is higher in survival: 80% for the first, 89% for the second.

Compared with `COc1ccccc1NC(=O)C1CCC(CNS(=O)(=O)c2ccc3c(c2)CC(C)N3C(C)=O)CC1` (stereo unspecified), `CCOc1ccccc1CNC(=O)C1CCN(C(=O)N2CC(CC)Oc3ccc(C)cc32)CC1` (stereo unspecified) is higher in survival: 58% for the first, 71% for the second.

Compared with `O=C(NC1CC(=O)N(c2cccc(F)c2)C1)c1ccc(S(=O)(=O)N2CCCC2)cc1` (stereo unspecified), `O=C(c1cc(S(=O)(=O)N2CCCC2)c[nH]1)N1CCN(c2cccc(Cl)c2)CC1` is higher in survival: 68% for the first, 98% for the second.

Compared with `CCOCCCNC(=O)C(=O)Nc1c2c(nn1-c1ccc(OC)cc1)CSC2`, `COc1cccc(NC(=O)CCc2nc3c(C)nn(-c4ccc(C)cc4)c3n(C)c2=O)c1` is lower in survival: 83% for the first, 81% for the second.

First: Cc1ccc(NC(=O)Cn2c(=O)n(CCc3ccccc3)c(=O)c3c4c(sc32)CCCC4)c(C)c1
Second: Cc1ccc(NC(=O)Cn2c(=O)n(Cc3ccc(F)cc3)c(=O)c3cccnc32)cc1C
The survival of the first is higher: 92% for the first, 91% for the second.

Going from `CCC1C=CCC2C(=O)N(CC(=O)NCCC3=CCCCC3)C(=O)C12` (stereo unspecified) to `CCOc1ccc2nc(NCCNC(=O)C3CCCCC3)c(C#N)cc2c1`, the survival rises from 73% to 106%.

Going from `CC(=O)N1CCCn2c1nc1ccccc12` to `Cc1cc(C)cc(-n2c(SCC(=O)N3CCCC3)nc3c([nH]c4ccccc43)c2=O)c1`, the survival falls from 92% to 89%.

First: Cc1ccc(C)c(N2CCN(C(=O)Cn3cnc4sc(C)c(S(=O)(=O)N5CCN(c6ncccn6)CC5)c4c3=O)CC2)c1
Second: Cc1cc(C)cc(-n2c(SCC(=O)N3CCCCC3)nc3c([nH]c4ccccc43)c2=O)c1
The survival of the first is lower: 67% for the first, 88% for the second.

Compared with `COc1ccc2c(CNC3CCCC3)c(C(=O)O)n(Cc3ccccc3C)c2c1`, `COc1ccc(-n2c(SCC(=O)N3CCC(C)CC3)nc3c([nH]c4ccccc43)c2=O)cc1` is lower in survival: 95% for the first, 70% for the second.

Going from `COc1ccccc1CNC(=O)CSc1ncc2c(n1)-c1cc(Cl)ccc1N(Cc1ccccc1)S2(=O)=O` to `COc1ccc(CNC(=O)CSc2ncc3c(n2)-c2ccc(Cl)cc2N(Cc2ccccc2)S3(=O)=O)cc1`, the survival falls from 80% to 49%.

Compared with `CCc1cccc(NC(=O)CSc2ncc3c(n2)-c2ccc(Cl)cc2N(Cc2ccccc2)S3(=O)=O)c1`, `O=C(CSc1ncc2c(n1)-c1ccc(Cl)cc1N(Cc1ccccc1)S2(=O)=O)Nc1ccc(F)c(F)c1` is higher in survival: 92% for the first, 131% for the second.

First: CCN(CC)N=Nc1ccc(NC(C)=O)cc1
Second: Cc1ccc(-n2nc(C)c3nc(CCC(=O)Nc4ccc(F)cc4)c(=O)n(C)c32)cc1
The survival of the first is higher: 113% for the first, 73% for the second.

Going from `CCc1ccc(-n2nc(C)c3c(C(=O)Nc4cc(C)ccc4C)cc(C)nc32)cc1` to `CCc1ccc(CNC(=O)Cn2nc(C)c3c(C)n(-c4ccc(C)cc4)nc3c2=O)cc1`, the survival rises from 60% to 79%.

Compared with `Cc1c(N)c(C)c(N)c(C)c1N`, `CCOC(=O)c1c(S(=O)(=O)NCC(=O)Nc2ccc(C)c(Cl)c2)c(C)n(C)c1C` is lower in survival: 96% for the first, 61% for the second.

Going from `COCCn1nnnc1C(c1ccc2ncccc2c1)N1CCc2ccccc21` (stereo unspecified) to `COc1ccccc1CNc1ccc(-c2nc(-c3ccco3)no2)cc1[N+](=O)[O-]`, the survival falls from 98% to 45%.

Going from `O=[N+]([O-])c1cc(-c2nc(-c3ccccc3)no2)ccc1NCc1ccco1` to `Cc1ccc(-c2noc(-c3ccc(NCc4ccco4)c([N+](=O)[O-])c3)n2)cc1`, the survival rises from 64% to 98%.

First: COc1ccc(-c2noc(-c3ccc(NCc4ccco4)c([N+](=O)[O-])c3)n2)cc1
Second: COc1ccccc1-c1noc(-c2ccc(NCc3ccco3)c([N+](=O)[O-])c2)n1
The survival of the first is lower: 43% for the first, 97% for the second.

Going from `CCC(=O)N1c2nc(C(C)C)nn2C2(CCCCC2)[C@@H]2CCCC[C@@H]21` to `CCc1ccc2[nH]c3nc(SCC(=O)OC(C)C)nnc3c2c1`, the survival rises from 81% to 108%.

First: COC(=O)c1ccc(Cn2nnc3c(=O)[nH]c(C4CCCN(S(=O)(=O)c5cccc(Cl)c5)C4)nc32)cc1 (stereo unspecified)
Second: CCOc1ccc(-n2c(SCC(=O)N3CCCC3)nc3c([nH]c4ccccc43)c2=O)cc1
The survival of the first is lower: 94% for the first, 98% for the second.

Going from `CC(C)N(C(=O)CSc1nnc(Cc2csc(Nc3ccccc3)n2)o1)C(C)C` to `Cc1cc(C)c2c(=O)c3c(oc2c1)C(=O)N(CCCOC(C)C)C3c1ccccc1F` (stereo unspecified), the survival falls from 69% to 67%.

First: CCN(CC)C(=O)/C(=C\c1ccc(OC)c(OC)c1)n1ccccc1=O
Second: CCOC(=O)CSc1nc2c([nH]c3ccccc32)c(=O)n1-c1ccc(OCC)cc1
The survival of the first is higher: 103% for the first, 99% for the second.

First: COc1ccc(-c2cccc(NS(=O)(=O)c3cc(C)c(Cl)cc3C)c2)nn1
Second: COC(=O)C(C)Sc1nc2c([nH]c3ccccc32)c(=O)n1-c1ccc(OC)cc1 (stereo unspecified)
The survival of the first is higher: 102% for the first, 64% for the second.

Compared with `CC(=O)c1sc2c(c1C)c(=O)n(-c1ccc(Cl)cc1)c(=O)n2Cc1cc(=O)n2cc(Cl)ccc2n1`, `CCOc1ccc(-n2c(SCC(=O)N3CCCCC3)nc3c([nH]c4ccccc43)c2=O)cc1` is higher in survival: 58% for the first, 107% for the second.

First: CCCCNc1ccc(-c2nc(-c3ccco3)no2)cc1[N+](=O)[O-]
Second: CCNc1ccc(-c2nc(-c3ccco3)no2)cc1[N+](=O)[O-]
The survival of the first is higher: 57% for the first, 51% for the second.

`Cc1ccc(CNc2ccc(-c3nc(-c4ccco4)no3)cc2[N+](=O)[O-])cc1` gave a survival of 53%.

In the case of `Cc1cccc(C)c1NC(=O)CSc1ncc2c(n1)-c1ccc(Cl)cc1N(Cc1ccccc1)S2(=O)=O`, the survival is reported as 0% (active).
`COc1ccccc1CNC(=O)CSc1ncc2c(n1)-c1ccc(Cl)cc1N(Cc1ccccc1)S2(=O)=O` was tested, and the survival was 32% (active).
With `Cc1ccc(-n2nc(C)c3nc(CCC(=O)Nc4cccc(F)c4)c(=O)n(C)c32)cc1` the survival was -5% (active).
With `COc1cc(-c2noc(-c3ccc(NCc4ccco4)c([N+](=O)[O-])c3)n2)cc(OC)c1OC` the survival was 49% (active).
For `COc1ccc(-c2noc(-c3ccc(NCc4ccco4)c([N+](=O)[O-])c3)n2)cc1OC`, the survival was 43% (active).
`CCCNc1ccc(-c2nc(-c3ccco3)no2)cc1[N+](=O)[O-]` was tested, and the survival was 57% (active).
For `O=[N+]([O-])c1cc(-c2nc(-c3ccco3)no2)ccc1NCc1ccccc1`, the survival was 47% (active).
`CCOc1ccc(-n2c(SC(C)C(=O)OC)nc3c([nH]c4ccccc43)c2=O)cc1` (stereo unspecified) was tested, and the survival was 0% (active).
In the case of `CCOc1ccc(-n2c(SCC(=O)N3CCOCC3)nc3c([nH]c4ccccc43)c2=O)cc1`, the survival is reported as 0% (active).
In the case of `Cc1ccc(-n2c(SCC(=O)N3CCC(C)CC3)nc3c([nH]c4ccccc43)c2=O)cc1`, the survival is reported as -5% (active).
`Cc1cc(C)cc(-n2c(SCC(=O)N3CCC(C)CC3)nc3c([nH]c4ccccc43)c2=O)c1` was tested, and the survival was 17% (active).
